Test results: PubChem BioAssay (NCI)
Compounds without any hit were thinned out: in the full panel of roughly 79,000, 15% have a hit. Calls of active or inactive are those of the source. Cut-off read from the data, not from the text of the source: active = growth inhibition above about 70%; inactive = the rest.

Tests used:
[1] = NCI Yeast Anticancer Drug Screen. Data for the rad50 strain (AID 155);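 note: 0% = growth of vehicle-only cultures of the same strain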; conditions: S. cerevisiae rad50 strain growth inhibition; at 50.0 µM; active compounds read high
In short: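 Growth of the mutant yeast was measured after compound exposure and referenced to vehicle-treated cultures.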

[2] = NCI Yeast Anticancer Drug Screen. Data for the mec2-1 strain (AID 157); conditions: S. cerevisiae mec2-1 strain, at 50.0 µM, active compounds read high
In short: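 Compounds were applied to mec2-1 yeast cells. Their growth was then compared with that of vehicle-treated cultures to give growth inhibition.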

[3] = NCI Yeast Anticancer Drug Screen. Data for the sgs1 mgt1 strain (AID 161);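 note: 0% = growth of cultures given vehicle only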; conditions: S. cerevisiae sgs1 mgt1 strain, at 50.0 µM, active compounds read high
In short: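 Percent growth inhibition was derived by comparing compound-exposed mutant yeast with vehicle-exposed cultures. The strain carries alterations in DNA damage repair.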

[4] = NCI Yeast Anticancer Drug Screen. Data for the cln2 rad14 strain (AID 165);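 note: 0% = growth equal to vehicle treated cultures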; conditions: S. cerevisiae cln2 rad14 strain, at 50.0 µM, active compounds read high
In short: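 Strain: cln2 rad14 yeast, altered in cell cycle control and DNA damage repair. Read-out: growth inhibition vs vehicle.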

[5] = NCI Yeast Anticancer Drug Screen. Data for the bub3 strain (AID 167); conditions: S. cerevisiae bub3 mutant strain, at 50.0 µM, active compounds read high
In short: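 Whole-cell yeast assay. The mutant strain was incubated with compounds, and growth inhibition was determined by comparison with vehicle-treated cells.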

[6] = NCI Yeast Anticancer Drug Screen. Data for the mlh1 rad18 strain (AID 175); conditions: S. cerevisiae mlh1 rad18 strain growth inhibition; at 50.0 µM; active compounds read high
In short: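 A repair-deficient yeast strain is exposed to test compound, and growth is scored relative to vehicle-treated controls.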

Measured: growth inhibition

N#Cc1ccc(OCCCCCOc2ccc([N+](=O)[O-])cc2)cc1
inactive: [1] 19.4% | [2] 11.6% | [3] 8.65% | [4] 12.8% | [5] 13.9% | [6] 4.4%

CC(c1ccccc1)C(O)S(=O)(=O)O (stereo unspecified)
inactive: [1] 6.95% | [2] 3.7% | [3] 7.35% | [4] -5.05% | [5] 17.3% | [6] -0.35%

CCOC(=O)CCc1cn2cc(Br)nc(OC)c2n1
inactive: [1] -18.6% | [2] -38% | [3] 14.6% | [4] 19.9% | [5] 3.7% | [6] -13.6%

CCOC(=O)C1C(c2ccc(Br)cc2)N(Cc2ccccc2)C(c2ccc(Br)cc2)C(C(=O)OC)S1(=O)=O (stereo unspecified)
inactive: [1] -42.2% | [2] -49.5% | [3] -16.6% | [4] -25.1% | [5] -21.4% | [6] -22.1%

CCN1N=CSC12C(=O)N(c1ccccc1)C(=O)N2c1ccccc1 (stereo unspecified)
inactive: [1] -20.6% | [2] -15.1% | [3] -31.9% | [4] 0.35% | [5] -14.7% | [6] -38.6%

CCCCC(C(O)c1ccc(C(C)C)cc1)N(CC)CC (stereo unspecified)
inactive: [1] 56.2% | [2] 34.1% | [3] 53.9% | [4] 9% | [5] 62.2% | [6] 38%

O=C(O)c1ccc(OCC(=O)c2ccccc2)cc1
inactive: [1] 6.35% | [2] 16.9% | [3] -5.6% | [4] -6.65% | [5] 36.1% | [6] 8.25%

CCOc1ccc(/C=C2N=C(/C=C/c3ccccc3)OC\2=O)cc1
inactive: [1] 19% | [2] 14.8% | [3] 19.1% | [4] 16.6% | [5] 3.2% | [6] 3.75%

CCOC(CN=C=S)OCC
inactive: [1] 4.25% | [2] -3.95% | [3] 16.6% | [4] 9.05% | [5] -3.35% | [6] 4.65%

Clc1ccc(-c2cc3ccccc3[nH]2)cc1
inactive: [1] 23.9% | [2] -3.3% | [3] -1.25% | [4] -32.4% | [5] 2.4% | [6] -5.05%

Cc1cc(NS(=O)(=O)c2ccc(NC(=O)c3cccc4c(N)c5ccccc5nc34)cc2)no1
inactive: [1] 34.1% | [2] 14.9% | [3] 29.3% | [4] 39.5% | [5] 3.85% | [6] 37%

COC(=O)C1C2C=CC(C2)C1C(=O)OC (stereo unspecified)
inactive: [1] -20.5% | [2] 36.5% | [3] -10.8% | [4] -27.9% | [5] -7.95% | [6] 0.1%

COc1ccccc1/C(=N\OCCC(=O)O)c1cccs1
inactive: [1] 2.15% | [2] -0.95% | [3] 5.95% | [4] 0.65% | [5] -1.25% | [6] -51.1%

NC(CSSCC(N)=NCC12CC3CC(CC(C3)C1)C2)=NCC12CC3CC(CC(C3)C1)C2
active: [1] 99.4% | [2] 99.5% | [3] 99.5% | [4] 97.4% | [5] 98.8% | [6] 99.2%

CN1CC(O)c2cc(N=NC(N)=O)c(O)cc21 (stereo unspecified)
inactive: [1] -16.6% | [2] -9.5% | [3] -4.85% | [4] 5.85% | [5] -7.25% | [6] -2.45%

CC(O)C1CC1 (stereo unspecified)
inactive: [1] -17% | [2] -40.8% | [3] 9.3% | [4] 1.65% | [5] -2.2% | [6] -5.7%

CC(C)(N=NC(C)(C)C(=O)NCCO)C(=O)NCCO
inactive: [1] -6.15% | [2] -6.65% | [3] 0.85% | [4] 19.7% | [5] 2% | [6] -0.65%

O=NN(CCCl)C(=O)NCCc1cccc[n+]1[O-]
inactive: [1] 2.6% | [2] 14.3% | [3] -14.1% | [4] -5.75% | [5] -2.45% | [6] -57.6%

Cc1cc2c(C(C)C)c(O)c(O)c(C=Nc3ccccc3O)c2c(O)c1-c1c(C)cc2c(C(C)C)c(O)c(O)c(C=Nc3ccccc3O)c2c1O
inactive: [1] -25.3% | [2] -9.2% | [3] -20.9% | [4] -23.4% | [5] -9.75% | [6] -26.3%

O=S(=O)(O)c1ccc(Nc2ccnc3cc(Cl)ccc23)cc1
inactive: [1] -21.4% | [2] -32.1% | [3] -39.8% | [4] -3.9% | [5] -29.1% | [6] -10%

CCOC(=O)CC(C(=O)OCC)C(=O)OCC
inactive: [1] -7.4% | [2] -11.4% | [3] -8.1% | [4] -6.35% | [5] 5.45% | [6] -4.1%

COc1ccc(CN2CCCN(Cc3ccc(OC)cc3OC)C2c2ccccc2)c(OC)c1
inactive: [1] 19.6% | [2] 6.9% | [3] 8.05% | [4] 17.9% | [5] -4.6% | [6] 14.8%

CC1CCC2(OC1)OC1CC3C4CCC5CC(O)CCC5(C)C4CC(=O)OC3(C)C1C2C (stereo unspecified)
inactive: [1] -10.8% | [2] -23.6% | [3] -14.8% | [4] -7.35% | [5] -25% | [6] 2.2%

Nc1ccc2ccsc2c1
inactive: [1] 1.6% | [2] -22.7% | [3] 26.2% | [4] 17.1% | [5] 12.9% | [6] 35.5%

CC(=O)OC1(C)C(=O)OC/C2=C/CN(C)CCC(OC(=O)C(O)(C(C)Cl)CC1C)C2=O (stereo unspecified)
inactive: [1] 4.75% | [2] 2.9% | [3] -7.95% | [4] 13% | [5] -6.35% | [6] -43.9%

COc1ccc2ccccc2c1C1=NC(C)(C)CO1
inactive: [1] -6.65% | [2] -18.6% | [3] 2.6% | [4] 18.5% | [5] -3.8% | [6] -16.6%

CCOC(=O)C(NC(C)=O)(C(=O)OCC)C1CCCCC1=O (stereo unspecified)
inactive: [1] -10.8% | [2] 2.65% | [3] -33.4% | [4] -3.4% | [5] -10.8% | [6] -20.5%

CSc1c(C)n([O-])c2ccccc2[n+]1=O
inactive: [1] 23.1% | [2] 26.1% | [3] 8.85% | [4] -20.5% | [5] 26.1% | [6] 5.4%

CS(=O)(=O)NCCBr
inactive: [1] -10.4% | [2] -3.5% | [3] 5.9% | [4] -22.4% | [5] -32% | [6] -10.9%

CC(=O)N1CC/C(=C\c2ccccc2)C1=O
inactive: [1] -10.1% | [2] -7.25% | [3] -12.5% | [4] -6.85% | [5] 0.25% | [6] -3.2%

CC(C)C(C)(C)C(N)=O
inactive: [1] -4.5% | [2] -0.95% | [3] -9.1% | [4] 13.9% | [5] 19.6% | [6] 0.95%

CN1C2CCC1/C(=C/c1cccc3c1OCO3)C(=O)/C2=C\c1cccc2c1OCO2
inactive: [1] 27.8% | [2] 19.8% | [3] 20.4% | [4] -52% | [5] 32.3% | [6] 27.1%

NC(=O)/N=C/NC(N)=O
inactive: [1] 21.6% | [2] -14.3% | [3] 21.8% | [4] -5.3% | [5] -24.5% | [6] 2.65%

COc1ccc2ccccc2c1C(=O)/C=C/c1ccccc1
inactive: [1] 35% | [2] 33.6% | [3] 38.9% | [4] 47.8% | [5] 58.8% | [6] 39.4%

CC(C)(CN1C(=O)C(Cl)=C(Cl)C1=O)CN1C(=O)C(Cl)=C(Cl)C1=O
inactive: [1] 1.7% | [2] -5.6% | [3] 6.3% | [4] -20.8% | [5] -5.8% | [6] 9.2%

Cc1c(OC(C)C(=O)O)ccc2c(-c3ccccc3)cc(=O)oc12 (stereo unspecified)
inactive: [1] 2.95% | [2] 12.7% | [3] 23.9% | [4] 27.2% | [5] 5.9% | [6] 38.2%

C=CCNC(=O)C[n+]1cccc(C(=O)NC)c1
inactive: [1] 22.6% | [2] 8.35% | [3] -9.15% | [4] -5.35% | [5] -0.45% | [6] -17.8%

NS(=O)(=O)c1ccc(NC(=O)Nc2ccccc2F)cc1
inactive: [1] -3.35% | [2] -6.85% | [3] -28.4% | [4] -13.2% | [5] 1.15% | [6] 12.6%

c1ccc(COC2COC(OCc3ccccc3)C(OCc3ccccc3)C2OCc2ccccc2)cc1 (stereo unspecified)
inactive: [1] 1.05% | [2] -3.45% | [3] 3.4% | [4] -36.4% | [5] 12.4% | [6] -3.3%

CCOC(=O)c1c(C(=O)Nc2ccccc2)c(-c2ccccc2)n(NC(N)=O)c1C
inactive: [1] 5.25% | [2] 5.95% | [3] 0.5% | [4] -2.4% | [5] 0.85% | [6] 2.95%

CSc1ccc(NC(=O)Nc2cccc(C)c2C)cc1
inactive: [1] 1.75% | [2] 27.1% | [3] 27.8% | [4] -7.2% | [5] 27.6% | [6] 15.3%
